{"source": "PubChem BioAssay (Tox21)", "note": "Inconclusive results are not listed. Activity calls are given as the source filed them. Calls follow the shape of the dose curve; as a rule, active = well fitted cell-killing curve with a large enough effect in the repeat runs; inconclusive = weak or mixed curves, or effect the other way; inactive = flat fitted curve, though single readings scatter. Non-standard residues stand in square brackets, D forms with d. Residues, ends and D or L forms follow the SMILES beside them. *: point of attachment. Sta = CC(C)C[C@H](N)[C@@H](O)CC(=O)O; Isovaleryl = CC(C)CC(=O)*; also: top concentration of the series differs between compounds; % is scaled to controls: 0 for no effect and ±100 for the full control effect; nearly all actives have a fitted effect of over 50% in size", "data": [{"assay": "qHTS RealTime-Glo MT Cell Viability Assay in HEK293 cells - 24 hour (AID 1224886)", "conditions": "RealTime-Glo luminescence; series mostly up to 76.8 µM", "in_short": "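HEK293 cells were seeded at 600 cells/well together with NanoLuc luciferase and cell-permeant prosubstrate, preincubated 5 h at 37 C/5% CO2, then given compound in DMSO by pintool. Luminescence from viable-cell prosubstrate reduction was read repeatedly over 40 h.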", "values": [{"smiles": "CC(C)CC(=O)N[C@H](C(=O)N[C@H](C(=O)N[C@@H](CC(C)C)[C@@H](O)CC(=O)N[C@@H](C)C(=O)N[C@@H](CC(C)C)[C@@H](O)CC(=O)O)C(C)C)C(C)C", "note": "(Isovaleryl-VV[Sta]A[Sta]-OH)", "outcome": "inactive"}, {"smiles": "CCCCCCC(=O)c1ccccc1", "outcome": "inactive"}, {"smiles": "CNC(=O)c1c(I)c(NC(C)=O)c(I)c(C(=O)O)c1I", "outcome": "inactive"}, {"smiles": "CCCCCCCCCCCCCC(=O)OCC", "outcome": "inactive"}, {"smiles": "C=CCN(CC=C)CC=C", "outcome": "inactive"}, {"smiles": "CC(O)C(CO)C(C)O", "note": "(stereo not given)", "outcome": "inactive"}, {"smiles": "O=C(O)/C=C(\\CC(=O)O)C(=O)O", "outcome": "inactive"}, {"smiles": "CC(=O)Nc1ccc(S(=O)(=O)Nc2cc(C)on2)cc1", "outcome": "inactive"}, {"smiles": "C[C@@H](CN1CC(=O)NC(=O)C1)N1CC(=O)NC(=O)C1", "outcome": "inactive"}, {"smiles": "CCCCCCCCOCCC#N", "outcome": "inactive"}, {"smiles": "CC/C=C/CCCCCCCCCCOC(C)=O", "outcome": "inactive"}, {"smiles": "CC/C=C\\CCOC(=O)c1ccccc1", "outcome": "inactive"}, {"smiles": "COC(=O)C(c1ccccc1Cl)N1CCc2sccc2C1", "note": "(stereo not given)", "outcome": "inactive"}, {"smiles": "Cc1ccc2ccccc2n1", "outcome": "inactive"}, {"smiles": "CC(C)(C)c1ccc(N)cc1", "outcome": "inactive"}, {"smiles": "Cc1ccccc1OCC(=O)O", "outcome": "inactive"}, {"smiles": "O=C(O)Cc1c(Cl)ccc(Cl)c1Cl", "outcome": "inactive"}, {"smiles": "CCCCCCCCCCCCCCBr", "outcome": "inactive"}, {"smiles": "CCCCCCCC(=O)N(C)C", "outcome": "inactive"}, {"smiles": "COC(=O)/C=C(\\C)CCC=C(C)C", "outcome": "inactive"}, {"smiles": "Clc1cc(Cl)c(Cl)c(Cl)c1Cl", "outcome": "inactive"}, {"smiles": "CCCc1ncc(C(=O)O)s1", "outcome": "inactive"}, {"smiles": "Cc1cc(C)c(N)c(Cl)c1", "outcome": "inactive"}, {"smiles": "COc1cc(C(=O)NC2CCCNC2)cc(OC)c1OC", "note": "(stereo not given)", "outcome": "inactive"}, {"smiles": "CCCC(=O)C(CC)Sc1ccoc1C", "note": "(stereo not given)", "outcome": "inactive"}, {"smiles": "C=CCCCCCCCCCCCCCC", "activity change, negative = cytotoxicity": "-1.45% [at 15.8 µM] (inactive)"}, {"smiles": "Cc1ccc2cccnc2c1", "outcome": "inactive"}, {"smiles": "Cc1ccc(OC(=O)CC(C)C)cc1", "outcome": "inactive"}]}, {"assay": "qHTS RealTime-Glo MT Cell Viability Assay in HEK293 cells - 8 hour (AID 1224887)", "conditions": "RealTime-Glo luminescence; series mostly up to 76.8 µM", "in_short": "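Real-time viability in HEK293: signal arises when living cells convert a prosubstrate for NanoLuc in the medium, so luminescence tracks viable cell number. Compound (23 nL, DMSO) added 5 h post-seeding; kinetic reads at 0–40 h, 37 C.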", "values": [{"smiles": "CC(C)CC(=O)N[C@H](C(=O)N[C@H](C(=O)N[C@@H](CC(C)C)[C@@H](O)CC(=O)N[C@@H](C)C(=O)N[C@@H](CC(C)C)[C@@H](O)CC(=O)O)C(C)C)C(C)C", "note": "(Isovaleryl-VV[Sta]A[Sta]-OH)", "outcome": "inactive"}, {"smiles": "CNC(=O)c1c(I)c(NC(C)=O)c(I)c(C(=O)O)c1I", "outcome": "inactive"}, {"smiles": "CCCCCCCCCCCCCC(=O)OCC", "outcome": "inactive"}, {"smiles": "C=CCN(CC=C)CC=C", "outcome": "inactive"}, {"smiles": "O=C(O)CCC(=O)Nc1ccc(S(=O)(=O)Nc2nccs2)cc1", "outcome": "inactive"}, {"smiles": "CC(O)C(CO)C(C)O", "note": "(stereo not given)", "outcome": "inactive"}, {"smiles": "CC(=O)Nc1ccc(S(=O)(=O)Nc2cc(C)on2)cc1", "outcome": "inactive"}, {"smiles": "C[C@@H](CN1CC(=O)NC(=O)C1)N1CC(=O)NC(=O)C1", "outcome": "inactive"}, {"smiles": "CC/C=C/CCCCCCCCCCOC(C)=O", "outcome": "inactive"}, {"smiles": "COC(=O)C(c1ccccc1Cl)N1CCc2sccc2C1", "note": "(stereo not given)", "outcome": "inactive"}, {"smiles": "CCCCOCCCC", "outcome": "inactive"}, {"smiles": "Cc1ccc2ccccc2n1", "outcome": "inactive"}, {"smiles": "CC(C)(C)c1ccc(N)cc1", "outcome": "inactive"}, {"smiles": "Cc1ccccc1OCC(=O)O", "outcome": "inactive"}, {"smiles": "CCCCCCCCCCCCCCBr", "outcome": "inactive"}, {"smiles": "COC(=O)/C=C(\\C)CCC=C(C)C", "outcome": "inactive"}, {"smiles": "Cc1cc(C)c(N)c(Cl)c1", "outcome": "inactive"}, {"smiles": "CC(C)C(=O)Nc1cccc(C2CN3CCSC3=N2)c1", "note": "(stereo not given)", "outcome": "inactive"}, {"smiles": "COc1cc(C(=O)NC2CCCNC2)cc(OC)c1OC", "note": "(stereo not given)", "outcome": "inactive"}, {"smiles": "CCO/C=C1\\N=C(c2ccccc2)OC1=O", "outcome": "inactive"}, {"smiles": "CCCC(=O)C(CC)Sc1ccoc1C", "note": "(stereo not given)", "outcome": "inactive"}, {"smiles": "CC(C)(C)C(=O)NCCCC(=O)O", "outcome": "inactive"}]}]}
